{
  "source": "PubChem BioAssay (NCATS)",
  "data": [
    {"test": "qHTS profiling of the MIPE4 collection as inhibitors of Plasmodium falciparum (3D7) proliferation (AID 743344);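 note: scaled between DMSO vehicle wells and 0.29 µM artemisinin as full inhibition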", "settings": "P. falciparum 3D7 in erythrocytes, SYBR Green DNA fluorescence, 72 h; at 28.5 µM unless noted", "excerpt": "Plasmodium falciparum is a virulent malarial parasite that kills 1-2 million people worldwide each year. Transmitted by mosquitoes, the sporozoite form of the parasite enters the blood stream to infect hepatocytes, where they become merozoites that infect red blood cells (erythrocytes). Within erythrocytes, merozoites begin a […] cycle of growth and division, after which the parasite is released to infect new red blood cells. Gametocytes, which form within erythrocytes as well, circulate in the bloodstream and are ingested by the mosquito, thereby completing the life cycle. To profile malarial isolates for differential chemical responses and to identify inhibitors of malarial growth, an assay that measures P. falciparum growth and replication within erythrocytes was employed. This assay uses a DNA binding fluorescent dye (SYBR Green) to detect parasite DNA following cell lysis. Because mature erythrocytes lack DNA, only Plasmodium-derived DNA is detected.\nThe SYBR Green viability assay was adapted from a method described previously (Plouffe et al., 2008). For screening 3 ul culture medium was dispensed into 1536 well black clear bottom plates (Aurora Biotechnologies) using a Multidrop Combi (Thermo Fisher Scientific Inc.), 23 nL compounds in DMSO were added by a pin tool (Kalypsys), and 5 ul of erythrocytes infected with P. falciparum (0.3% parasitemia, 2.5% hematocrit final concentration) were added. The plates were incubated at 37 C in a humidified incubator in 5% CO2 for 72 h, and 2 ul lysis buffer (20 mM Tris HCl, 10 mM EDTA, 0.16% saponin, 1.6% triton X, 10X SYBR Green I supplied as 10,000X […] by Invitrogen) was added to each well. The plates were mixed for 25 sec with gentle shaking and incubated overnight at room temperature in the dark. The following morning, fluorescence intensity at 485(14) nm excitation and 535(25) nm emission wavelengths was measured on an EnVision (Perkin Elmer) plate reader. Plate reads were normalized relative to the control inhibitor (0.29 uM artemisinin) and vehicle (DMSO) wells present on each plate and then corrected by an algorithm using vehicle-only control plates at the beginning and end of the compound plate stack.", "units": {"parasite growth, % of DMSO control": "%"}, "values": [
      {"molecule": "Cc1nc(N)sc1-c1ccnc(Nc2ccc(N3CCOCC3)cc2)n1", "parasite growth, % of DMSO control": 6.44},
      {"molecule": "Clc1cc(Cl)cc(CNc2ncncc2-c2ccc3c(c2)OCO3)c1", "parasite growth, % of DMSO control": 18.8},
      {"molecule": "CCOc1ccc(Nc2nc(-c3c(C)nc4ccccn34)cs2)cc1", "parasite growth, % of DMSO control": 11.9},
      {"molecule": "CN1CCN(CCOc2cc(OC3CCOCC3)c3c(Nc4c(Cl)ccc5c4OCO5)ncnc3c2)CC1", "parasite growth, % of DMSO control": 5.31},
      {"molecule": "CC(=NNC(=S)N1CCC1)c1ccccn1", "parasite growth, % of DMSO control": 5.99},
      {"molecule": "CCOC(CN1C(=O)[C@](CC(=O)Nc2ccc(C)cc2)(NC(=O)Nc2ccc(C)cc2)c2ccccc21)OCC", "parasite growth, % of DMSO control": 14},
      {"molecule": "CO[C@H]1C[C@@H]2CC[C@@H](C)[C@@](O)(O2)C(=O)C(=O)N2CCCC[C@@H]2C(=O)O[C@H]([C@H](C)C[C@@H]2CC[C@H](OC(=O)C(C)(CO)CO)[C@H](OC)C2)CC(=O)[C@H](C)C=C(C)[C@@H](O)[C@@H](OC)C(=O)[C@H](C)C[C@H](C)C=CC=CC=C1C", "parasite growth, % of DMSO control": 5.79},
      {"molecule": "Cc1cccc(Nc2nc(-c3ccncc3)cs2)c1", "parasite growth, % of DMSO control": 29.1},
      {"molecule": "O=c1cc(-c2cccc3c2Sc2ccccc2S3)oc(N2CCOCC2)c1", "parasite growth, % of DMSO control": 64.9},
      {"molecule": "c1ccc2c(-c3cnn4cc(-c5ccc(N6CCNCC6)cc5)cnc34)ccnc2c1", "parasite growth, % of DMSO control": 4.34},
      {"molecule": "C[N+](C)(C)CC(=O)O", "parasite growth, % of DMSO control": 86.7},
      {"molecule": "CC[C@@]1(O)C[C@H](O[C@H]2C[C@H](N(C)C)[C@H](O[C@H]3C[C@H](O)[C@H](O[C@H]4CCC(=O)[C@H](C)O4)[C@H](C)O3)[C@H](C)O2)c2c(cc3c(c2O)C(=O)c2c(O)cccc2C3=O)[C@@H]1C(=O)OC", "parasite growth, % of DMSO control": 3.31},
      {"molecule": "O=C(CCN1CCN(C(=O)OCc2cc(Cl)cc(Cl)c2)CC1)c1ccc2[nH]c(=O)oc2c1", "parasite growth, % of DMSO control": 101},
      {"molecule": "COc1ccc(-c2oc3c(CC=C(C)C)c(OC4O[C@H](CO)[C@@H](O)[C@H](O)[C@@H]4O)cc(O)c3c(=O)c2OC2O[C@@H](C)[C@H](O)[C@@H](O)[C@@H]2O)cc1", "note": "(stereo not given in full)", "parasite growth, % of DMSO control": 8.49},
      {"molecule": "CNC(=O)c1ccc2cc(C3(O)CCn4cncc43)ccc2c1", "note": "(stereo not given)", "parasite growth, % of DMSO control": 84.5},
      {"molecule": "O=C(O)c1ccc(-c2cc3cccnc3c(-c3ccc4nonc4c3)n2)cc1", "parasite growth, % of DMSO control": 15.8},
      {"molecule": "CO[C@H]1C[C@@H]2CC[C@@H](C)[C@@](O)(O2)C(=O)C(=O)N2CCCC[C@@H]2C(=O)O[C@H]([C@H](C)C[C@@H]2CC[C@H](OCCO)[C@H](OC)C2)CC(=O)[C@H](C)C=C(C)[C@@H](O)[C@@H](OC)C(=O)[C@H](C)C[C@H](C)C=CC=CC=C1C", "parasite growth, % of DMSO control": 4.95},
      {"molecule": "O=C(Nc1cccc(Br)c1)c1cccc(S(=O)(=O)N2CCCCCC2)c1", "parasite growth, % of DMSO control": 55.6},
      {"molecule": "Nc1ncnc2c1ncn2[C@@H]1O[C@@H](CO)[C@H](O)[C@H]1O", "parasite growth, % of DMSO control": 103},
      {"molecule": "NC(=O)c1cccc(-c2cc(Nc3ccc(OC(F)(F)F)cc3)ncn2)c1", "parasite growth, % of DMSO control": 12.3},
      {"molecule": "O=C1c2c(O)cc(O)cc2O[C@H](c2cc(O)c(O)c(O)c2)[C@H]1O", "parasite growth, % of DMSO control": 85.4},
      {"molecule": "O=c1c(-c2ccc(O)cc2)coc2cc(O)ccc12", "parasite growth, % of DMSO control": 100},
      {"molecule": "O=C(O)c1ccc(-c2c[nH]c3ncc(-c4ccccc4)cc23)cc1C1CCCC1", "parasite growth, % of DMSO control": 5.48},
      {"molecule": "CN[C@@H](C)C(=O)N[C@H]1CN(C(=O)CC(C)C)CC[C@H]2CC[C@@H](C(=O)NC(c3ccccc3)c3ccccc3)N2C1=O", "parasite growth, % of DMSO control": 69.1},
      {"molecule": "N#C[C@H]1C[C@H]2C[C@@H]2N1C(=O)[C@@H](N)C12CC3CC(CC(O)(C3)C1)C2", "parasite growth, % of DMSO control": 97.9},
      {"molecule": "Cc1c(NC(=O)c2ccc(C(C)(C)C)cc2)cccc1-c1cn(C)c(=O)c(Nc2ccc(C(=O)N3CCOCC3)cc2)n1", "parasite growth, % of DMSO control": 5.68},
      {"molecule": "C[C@]12CCC3c4ccc(O)cc4CCC3C1CCC2=O", "note": "(stereo not given in full)", "parasite growth, % of DMSO control": 51.9},
      {"molecule": "O=C(CCc1ccc(O)cc1)c1c(O)cc(O)cc1O[C@@H]1O[C@H](CO)[C@H](O)[C@H](O)[C@H]1O", "parasite growth, % of DMSO control": 272},
      {"molecule": "CON=C(C(=O)N[C@@H]1C(=O)N2C(C(=O)OCOC(=O)C(C)(C)C)=C(C=Cc3scnc3C)CS[C@H]12)c1csc(N)n1", "parasite growth, % of DMSO control": 60.4},
      {"molecule": "CC1(C)S[C@H]2[C@H](NC(=O)[C@@H](N)c3ccc(O)cc3)C(=O)N2[C@@H]1C(=O)O", "parasite growth, % of DMSO control": 7.42},
      {"molecule": "O=c1cc(-c2ccccc2)oc2cc(O)c(O)c(O)c12", "parasite growth, % of DMSO control": 7.41},
      {"molecule": "CCC(=O)O[C@]1(C(=O)CO)CC[C@H]2[C@@H]3CCC4=CC(=O)CC[C@]4(C)[C@@H]3CC[C@@]21C", "parasite growth, % of DMSO control": 37.1},
      {"molecule": "Cc1ccc(/C=N/NC(=O)c2ccccc2Oc2ccccc2)o1", "parasite growth, % of DMSO control": 82.9},
      {"molecule": "COCCOc1nc(-c2ccc(Cl)c(Cl)c2)n(-c2ccc(NC(=O)CCl)cc2)n1", "parasite growth, % of DMSO control": 20.8},
      {"molecule": "CC(C)(C)COc1ccc(-n2cc(C(=O)O)cn2)cc1C#N", "parasite growth, % of DMSO control": 75},
      {"molecule": "N#CC1(c2ccc(NC(=O)c3cccnc3NCc3ccncc3)cc2)CCCC1", "parasite growth, % of DMSO control": 18.4},
      {"molecule": "O=c1cc(-c2ccccc2)oc2cc(O)cc(O)c12", "parasite growth, % of DMSO control": 48.1},
      {"molecule": "Cc1ccn(-c2ccc(-c3ncco3)cc2)c(=O)c1-c1ccc2nc(N)ncc2c1", "parasite growth, % of DMSO control": 21.1},
      {"molecule": "CN(C)c1cc(NC(=O)CNC(C)(C)C)c(O)c2c1C[C@@H]1C[C@H]3[C@H](N(C)C)C(=O)C(C(N)=O)=C(O)[C@@]3(O)C(=O)C1=C2O", "parasite growth, % of DMSO control": 83},
      {"molecule": "COc1cc2nc(-c3ccc(N4CCN(C)CC4)cc3)nc(NCCN3CCOCC3)c2cc1OC", "parasite growth, % of DMSO control": 5.09}
    ]}
  ]
}
